Measurements reported in paper PMC7862700, “An all-to-all approach to the identification of sequence-specific readers for epigenetic DNA modifications on cytosine”.

Key:
Experiment in all cases: DAPPL (digital affinity profiling via proximity ligation, sequencing); 10 mM Tris-HCl pH 7.5, 50 mM NaCl, 1 mM DTT, 4% glycerol, room temperature, 30 min; GST-TFs on glutathione beads, 16-mer random dsDNA library, 0.1% formaldehyde crosslink after washing; high values mean tight binding
Conditions in all cases: protein: recombinant; tags: N-terminal GST; dsDNA, one strand shown
[1] = target: T1, FLI1 (Homo sapiens, UniProt Q01543 1-452)
T1 sequence: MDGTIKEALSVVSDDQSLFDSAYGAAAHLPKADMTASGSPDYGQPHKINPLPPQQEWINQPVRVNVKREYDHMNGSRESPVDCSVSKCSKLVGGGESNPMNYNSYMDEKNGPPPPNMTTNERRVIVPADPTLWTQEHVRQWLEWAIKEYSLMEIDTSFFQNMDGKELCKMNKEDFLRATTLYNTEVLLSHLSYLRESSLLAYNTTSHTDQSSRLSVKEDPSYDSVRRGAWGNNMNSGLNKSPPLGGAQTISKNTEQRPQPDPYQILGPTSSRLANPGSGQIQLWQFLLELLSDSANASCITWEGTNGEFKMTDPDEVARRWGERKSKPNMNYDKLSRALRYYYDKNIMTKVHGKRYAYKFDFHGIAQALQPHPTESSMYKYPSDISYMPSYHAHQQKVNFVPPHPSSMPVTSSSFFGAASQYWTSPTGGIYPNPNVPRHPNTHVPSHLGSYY
Summary of the method: (§1)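 Each value of binding signal is a hexamer's read frequency for a factor divided by the same hexamer's frequency in the tag-only sample. Barcoded, bead-captured GST fusions of human transcription factors made in yeast were pooled with that sample and incubated with 200 nmole of a random double-stranded 16-mer DNA library in Tris/NaCl/DTT/glycerol buffer at room temperature for 30 min. Washing, 0.1% formaldehyde crosslinking, proximity ligation, PCR and Illumina NextSeq500 sequencing followed.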

[2] = target: T2, ELK1 (Homo sapiens, UniProt P19419 1-428)
T2 sequence: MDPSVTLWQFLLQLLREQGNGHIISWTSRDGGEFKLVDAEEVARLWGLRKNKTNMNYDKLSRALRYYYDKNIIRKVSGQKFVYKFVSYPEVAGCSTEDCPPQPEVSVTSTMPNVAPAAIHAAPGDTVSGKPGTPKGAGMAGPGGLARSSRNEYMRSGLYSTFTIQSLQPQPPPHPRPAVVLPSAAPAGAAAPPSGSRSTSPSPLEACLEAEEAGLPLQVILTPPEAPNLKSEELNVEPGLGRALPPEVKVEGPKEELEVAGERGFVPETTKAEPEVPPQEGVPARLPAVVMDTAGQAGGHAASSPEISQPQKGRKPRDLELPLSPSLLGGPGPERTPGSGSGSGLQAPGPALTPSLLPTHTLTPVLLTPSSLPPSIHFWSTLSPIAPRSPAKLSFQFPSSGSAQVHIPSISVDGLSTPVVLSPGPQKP
Summary of the method: as §1

[3] = target: T3, GABPA (Homo sapiens, UniProt Q06546 1-454)
T3 sequence: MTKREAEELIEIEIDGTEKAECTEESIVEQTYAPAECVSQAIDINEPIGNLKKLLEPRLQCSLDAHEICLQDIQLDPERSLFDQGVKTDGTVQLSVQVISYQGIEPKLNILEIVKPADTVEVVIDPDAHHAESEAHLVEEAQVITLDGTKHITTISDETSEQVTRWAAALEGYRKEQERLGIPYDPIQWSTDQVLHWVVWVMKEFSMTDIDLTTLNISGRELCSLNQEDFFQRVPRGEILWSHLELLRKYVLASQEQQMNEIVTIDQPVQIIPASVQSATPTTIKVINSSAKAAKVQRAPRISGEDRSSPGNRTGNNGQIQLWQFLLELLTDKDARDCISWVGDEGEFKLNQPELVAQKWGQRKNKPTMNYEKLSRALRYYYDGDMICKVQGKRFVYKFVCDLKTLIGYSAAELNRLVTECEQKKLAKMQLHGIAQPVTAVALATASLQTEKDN
Summary of the method: as §1

[4] = target: T4, ERG (Homo sapiens, UniProt P11308 1-479)
T4 sequence: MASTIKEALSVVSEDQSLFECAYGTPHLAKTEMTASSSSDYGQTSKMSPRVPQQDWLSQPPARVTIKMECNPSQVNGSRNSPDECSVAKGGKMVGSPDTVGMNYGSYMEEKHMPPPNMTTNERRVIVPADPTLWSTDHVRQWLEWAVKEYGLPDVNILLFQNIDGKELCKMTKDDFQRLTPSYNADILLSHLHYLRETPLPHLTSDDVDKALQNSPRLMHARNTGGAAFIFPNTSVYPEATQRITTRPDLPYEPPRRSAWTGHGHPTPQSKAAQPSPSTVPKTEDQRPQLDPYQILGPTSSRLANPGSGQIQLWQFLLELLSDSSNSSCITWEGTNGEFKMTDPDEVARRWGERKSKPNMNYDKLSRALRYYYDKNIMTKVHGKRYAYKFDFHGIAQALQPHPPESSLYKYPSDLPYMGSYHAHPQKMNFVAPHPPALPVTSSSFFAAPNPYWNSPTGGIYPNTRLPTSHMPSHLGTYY
Summary of the method: as §1

[5] = target: ELF1 (Homo sapiens, UniProt P32519 1-619)
Summary of the method: as §1

[6] = target: T5, EHF (Homo sapiens, UniProt Q9NZC4 1-300)
T5 sequence: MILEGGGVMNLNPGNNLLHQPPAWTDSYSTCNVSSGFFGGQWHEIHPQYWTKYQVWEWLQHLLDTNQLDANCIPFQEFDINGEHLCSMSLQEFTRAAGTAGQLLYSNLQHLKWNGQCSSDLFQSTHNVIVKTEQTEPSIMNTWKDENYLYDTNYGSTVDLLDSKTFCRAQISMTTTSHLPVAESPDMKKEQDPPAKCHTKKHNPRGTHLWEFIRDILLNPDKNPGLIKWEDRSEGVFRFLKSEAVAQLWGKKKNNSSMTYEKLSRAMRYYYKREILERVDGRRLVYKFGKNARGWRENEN
Summary of the method: as §1

[7] = target: SPI1 (Homo sapiens, UniProt P17947 1-270)
Summary of the method: as §1

[8] = target: SPIB (Homo sapiens, UniProt Q01892 1-262)
Summary of the method: as §1

[9] = target: T6, ELK3 (Homo sapiens, UniProt P41970 1-407)
T6 sequence: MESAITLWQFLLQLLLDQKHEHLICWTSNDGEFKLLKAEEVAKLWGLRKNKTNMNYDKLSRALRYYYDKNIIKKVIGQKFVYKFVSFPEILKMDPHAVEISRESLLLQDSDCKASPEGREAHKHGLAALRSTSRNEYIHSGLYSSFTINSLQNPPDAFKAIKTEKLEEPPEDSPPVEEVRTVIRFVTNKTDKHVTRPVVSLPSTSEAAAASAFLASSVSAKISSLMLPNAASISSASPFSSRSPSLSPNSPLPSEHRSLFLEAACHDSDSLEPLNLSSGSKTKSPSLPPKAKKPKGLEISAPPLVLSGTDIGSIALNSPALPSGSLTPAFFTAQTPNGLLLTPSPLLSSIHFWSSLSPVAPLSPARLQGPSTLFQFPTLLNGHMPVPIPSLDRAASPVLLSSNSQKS
Summary of the method: as §1

Chain of SPIB (Q01892 whole entry): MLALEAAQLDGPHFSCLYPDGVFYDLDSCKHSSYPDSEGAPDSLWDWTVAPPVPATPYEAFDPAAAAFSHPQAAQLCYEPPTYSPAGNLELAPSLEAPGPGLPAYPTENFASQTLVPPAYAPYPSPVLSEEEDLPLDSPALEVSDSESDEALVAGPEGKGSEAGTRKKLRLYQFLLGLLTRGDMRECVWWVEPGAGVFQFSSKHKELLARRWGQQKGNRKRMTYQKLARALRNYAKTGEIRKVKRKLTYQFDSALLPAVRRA
Chain of ELF1 (P32519 whole entry): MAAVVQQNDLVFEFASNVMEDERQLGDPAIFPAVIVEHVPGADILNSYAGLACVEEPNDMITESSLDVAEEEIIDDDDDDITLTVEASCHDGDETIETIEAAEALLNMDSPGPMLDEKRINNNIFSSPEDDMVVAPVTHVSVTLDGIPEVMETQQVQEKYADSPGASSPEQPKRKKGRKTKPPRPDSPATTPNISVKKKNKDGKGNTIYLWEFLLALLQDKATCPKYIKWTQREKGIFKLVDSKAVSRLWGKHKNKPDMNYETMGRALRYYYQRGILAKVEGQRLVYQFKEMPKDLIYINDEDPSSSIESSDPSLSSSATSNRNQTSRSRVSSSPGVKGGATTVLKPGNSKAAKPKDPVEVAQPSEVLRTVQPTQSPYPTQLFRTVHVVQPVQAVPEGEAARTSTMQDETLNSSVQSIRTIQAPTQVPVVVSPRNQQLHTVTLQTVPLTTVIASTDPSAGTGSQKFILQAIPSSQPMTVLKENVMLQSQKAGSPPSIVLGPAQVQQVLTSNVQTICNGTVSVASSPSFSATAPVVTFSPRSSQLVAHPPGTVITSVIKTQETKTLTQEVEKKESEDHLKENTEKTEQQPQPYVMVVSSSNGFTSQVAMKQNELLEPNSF

Sequence: ACCCTC
- binding signal [1]: 1.2 fold enrichment (6-mer frequency, TF over GST control)
- binding signal [2]: 1.27 fold enrichment (6-mer frequency, TF over GST control)
- binding signal [3]: 1.15 fold enrichment (6-mer frequency, TF over GST control)
- binding signal [4]: 1.1 fold enrichment (6-mer frequency, TF over GST control)
- binding signal [5]: 1.13 fold enrichment (6-mer frequency, TF over GST control)
- binding signal [6]: 1.1 fold enrichment (6-mer frequency, TF over GST control)
- binding signal [7]: 1.12 fold enrichment (6-mer frequency, TF over GST control)
- binding signal [8]: 1.14 fold enrichment (6-mer frequency, TF over GST control)
- binding signal [9]: 1.31 fold enrichment (6-mer frequency, TF over GST control)
